Inconclusive results are not listed. The source made the active and inactive calls. How the source made its calls: active means hit-call score of the fitted dose curve at least 0.9, where 1 is the maximum; inconclusive means response in the unintended direction; inactive means score below 0.9.
What follows are molecules tested on xenobiotic metabolism (CYP2C9), CYP2C9 (gene 1559) (assay: CLD_CYP2C9_6hr: CellzDirect (CLD) Gene Expression Assay for xenobiotic metabolism (CYP2C9) at 6 hours (AID 2283664)).
Description: CLD_6hr is a cell-based, multiplexed-readout assay that uses hepatocyte, a human liver primary cell, with measurements taken at 6 hours after chemical dosing in a 96-well plate.CLD_CYP2C9_6hr is one of 16 assay component(s) measured or calculated from the CLD_6hr assay. It is designed to make measurements of mRNA induction, a form of inducible reporter, as detected with chemiluminescence signals by Quantitative Nuclease Protection Assay (qNPA) technology.Data from the assay component CLD_CYP2C9_6hr was analyzed at the endpoint, CLD_CYP2C9_6hr, in the positive analysis fitting direction relative to DMSO as the negative control and baseline of activity. Using a type of inducible reporter, gain-of-signal activity can be used to understand changes in the reporter gene as they relate to the gene CYP2C9. Furthermore, this assay endpoint can be referred to as a primary readout. To generalize the intended target to other relatable targets, this assay endpoint is annotated to the cyp intended target family, where subfamily is xenobiotic metabolism.
Human hepatocyte cultures were treated daily for two consecutive days with fresh dosing solutions containing appropriate concentrations of the 320 ToxCast chemicals (chemical identities were blinded to CellzDirect and other ToxCast collaborators), vehicle control (0.2% DMSO), and positive control inducers as summarized in Table 1. Due to the large number of treatment groups and chemicals examined, the ToxCast chemicals were divided into two groups (spanning two independent cultures of hepatocytes from separate donor preparations (Hu778: ToxCast plates 1 and 2; Hu776: ToxCast plates 3 and 4). Each preparation of human hepatocyte cultures was treated with respective vehicle control, medium only control, set of six positive controls/reference chemicals for the five hepatic receptor pathways, and a subset of eight of the ToxCast chemicals (indoxacarb, pyrithiobac-sodium, norflurazon, cyhalofop-butyl, methomyl, thiram, acetochlor, and propiconazole). These replicate data, coupled with internal replicates designed within the blinded ToxCast chemical library, provided additional data to evaluate interindividual differences between hepatocyte preparations and their potential impact on chemical profiles.Cell morphology and integrity were evaluated using phase-contrast microscopy as an indicator of hepatocyte cell health (Tyson & Green, 1987). Cultures for each treatment group (i.e., media, vehicle [0.2% DMSO], positive control inducers [multiple concentrations], and the ToxCast chemicals [multiple concentrations]) were observed and cell morphology was assessed relative to vehicle control cultures at each harvest time point (0, 6, 24, or 48 h). […] Images were evaluated at the conclusion of the study to assess changes in cell integrity and account for the effects of chemical exposure on uncharacteristic changes in concentration-dependent gene expression profiles. The results from these determinations of apparent cytotoxicity were annotated (yes/no) alongside the corresponding qNPA data for reference.At the conclusion of each treatment period, hepatocyte cultures (96-well) were washed with 1 volume of HBSS, lysed by addition of 25 ul ArrayPlate lysis buffer (HTG, Tucson, AZ), and 70 ul/well of Denaturation Oil, denatured by incubation at 95C for 10 min, and frozen at approximately -70C until analysis by nuclease protection assay (qNPA) (Roberts et al., 2007). For qNPA analysis, cell lysates were thawed at 50C for approximately 30 min, qNPA probes were added, and samples were incubated at 95C for 10 min to begin the detection process by denaturing the target RNA, dissociating the duplexes and secondary structure hybridization. At the conclusion of the hybridization period, S1 nuclease reagent was added to each sample to digest all nonprotected nucleotides at 50C for 60-90 min. […]
`CCOP(=S)(OCC)Oc1nc(Cl)n(C(C)C)n1` was tested, and the outcome was “inactive”. For `COC(=O)NS(=O)(=O)c1ccc(N)cc1`, the outcome was “inactive”. For `COCC(C)N(C(=O)CCl)c1c(C)csc1C` (stereo not given), the outcome was “inactive”. `O=C(O)c1c(Cl)ccc2cc(Cl)cnc12` was tested, and the outcome was “inactive”. With `CCC(C)n1c(=O)[nH]c(C)c(Br)c1=O` (stereo not given) the outcome was “inactive”. `Nc1c(Cl)c(Cl)nc(C(=O)O)c1Cl` was tested, and the outcome was “inactive”. In the case of `Cc1nc(N(C)C)nc(OC(=O)N(C)C)c1C`, the outcome is reported as “inactive”. With `CSC(=O)c1c(C(F)F)nc(C(F)(F)F)c(C(=O)SC)c1CC(C)C` the outcome was “inactive”. With `N#Cc1c[nH]cc1-c1cccc2c1OC(F)(F)O2` the outcome was “inactive”. With `CCNP(=S)(OC)O/C(C)=C/C(=O)OC(C)C` (stereo not given) the outcome was “inactive”. `Nc1c(Cl)c(F)nc(OCC(=O)O)c1Cl` was tested, and the outcome was “inactive”. In the case of `CN=C=S`, the outcome is reported as “inactive”. `CCOP(=O)(OCC)Oc1nc(Cl)c(Cl)cc1Cl` was tested, and the outcome was “inactive”. For `C=CCOC(=O)C(C)(C)OC(=O)c1cc(-n2c(=O)cc(C(F)(F)F)n(C)c2=O)ccc1Cl`, the outcome was “inactive”. With `N#Cc1c(Cl)cccc1Cl` the outcome was “inactive”. `CC1(C)CCC(=Cc2ccc(Cl)cc2)C1(O)Cn1cncn1` (stereo not given) was tested, and the outcome was “inactive”. With `COc1cc(OC)nc(NC(=O)NS(=O)(=O)c2ncccc2OCC(F)(F)F)n1` the outcome was “inactive”. `CCOc1nc(C(Cl)(Cl)Cl)ns1` was tested, and the outcome was “inactive”. `OC(c1ccc(Cl)cc1)(c1ccc(Cl)cc1)C(Cl)(Cl)Cl` was tested, and the outcome was “inactive”. For `O=C1C2CC=CCC2C(=O)N1SC(Cl)(Cl)Cl` (stereo not given), the outcome was “inactive”. In the case of `COP(=O)(OC)O/C(C)=C/C(=O)N(C)C`, the outcome is reported as “inactive”. For `CO/N=C(/C1=NOCCO1)c1ccccc1Oc1ncnc(Oc2ccccc2Cl)c1F`, the outcome was “inactive”. For `CCCCC(C#N)(Cn1cncn1)c1ccc(Cl)cc1` (stereo not given), the outcome was “inactive”. For `CC(C)N1C(=O)c2ccccc2NS1(=O)=O`, the outcome was “inactive”. For `Cc1ccc(N=CN(C)C=Nc2ccc(C)cc2C)c(C)c1`, the outcome was “inactive”. With `CS(=O)(=O)c1cc(C(F)(F)F)ccc1C(=O)c1cnoc1C1CC1` the outcome was “inactive”. `COc1ccc(-c2ccccc2)cc1NNC(=O)OC(C)C` was tested, and the outcome was “inactive”. For `CS(=O)(=O)c1ccc(C(=O)C2C(=O)CCCC2=O)c([N+](=O)[O-])c1`, the outcome was “inactive”. With `CCNC(=O)NC(=O)C(C#N)=NOC` the outcome was “inactive”. With `CC(C)N1C(=O)N(c2ccccc2)CSC1=NC(C)(C)C` the outcome was “inactive”. For `CCOc1nc(F)cc2nc(S(=O)(=O)Nc3c(Cl)cccc3Cl)nn12`, the outcome was “inactive”. For `COc1cc(Cl)c(OC)cc1Cl`, the outcome was “inactive”. For `CC(C)=CC1C(C(=O)OCc2coc(Cc3ccccc3)c2)C1(C)C` (stereo not given), the outcome was “inactive”. `COCC(=O)N(c1c(C)cccc1C)C(C)C(=O)OC` (stereo not given) was tested, and the outcome was “inactive”. For `CC1(C)C(C(=O)OC(C#N)c2cccc(Oc3ccccc3)c2)C1(C)C` (stereo not given), the outcome was “inactive”.
